Screening results from PubChem.
Rows were chosen to be rich in hits. Some 19% of all compounds tested hit in one or more screens of this group.
TDP1 cell noCPT – qHTS for Inhibitors of human tyrosyl-DNA phosphodiesterase 1 (TDP1): qHTS in cells in absence of CPT | AID 686978, 2013 | 420,000 tested, 15% active | Potency, µM (top dose mostly 46.2 µM), most hits filed as inhibitors | DT40 Tdp1-/- hTDP1 cells, no CPT, ATP luminescence, 48 h; further: nearly all actives have a fitted effect of over 55% in size
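Luminescent ATP content (CellTiter-Glo) served as the growth readout. Knockout chicken DT40 cells expressing human TDP1 were exposed to compounds without camptothecin for a minimum 48 hr at 37 °C.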
Gal4-VP16 FLuc – Gal4-VP16 reporter inhibition counter-screen | Potency, µM (doses to about 53.6 µM), most hits filed as inhibitors | Drosophila S2 Gal4-VP16 UAS-luciferase, luminescence, 20 h | 310,000 tested, 3.5% active | AID 2546;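 further: Gal4-VP16 expression switched on by copper sulfate through the metallothionein promoter; nearly all actives have a fitted effect of over 50% in size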
RORg inh – inhibitors of mouse ROR gamma transcriptional activity; Drosophila S2 Gal4-RORgamma UAS-luciferase reporter, 20 h; 310,000 tested, 5.4% active; AID 2551; Potency, µM (top dose mostly 53.6 µM), usual class: inhibitors; further: nearly all actives have a fitted effect of over 60% in size
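Stably transfected Drosophila Schneider cells are the test system, with ROR gamma fused to Gal4 and luciferase under UAS control; luminescence is read after 20 hr of 700 uM copper sulfate induction at ambient temperature.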
TDP1 inh – blocks human tyrosyl-DNA phosphodiesterase 1 | Potency, µM (highest dose often 130 µM), hits mostly inhibitors | 350,000 tested, 0.28% active | recombinant TDP1, AlphaScreen DNA substrate cleavage | AID 485290; further: nearly all actives have a fitted effect of over 40% in size
Target sequence (Q9NUW8 whole entry, looked up): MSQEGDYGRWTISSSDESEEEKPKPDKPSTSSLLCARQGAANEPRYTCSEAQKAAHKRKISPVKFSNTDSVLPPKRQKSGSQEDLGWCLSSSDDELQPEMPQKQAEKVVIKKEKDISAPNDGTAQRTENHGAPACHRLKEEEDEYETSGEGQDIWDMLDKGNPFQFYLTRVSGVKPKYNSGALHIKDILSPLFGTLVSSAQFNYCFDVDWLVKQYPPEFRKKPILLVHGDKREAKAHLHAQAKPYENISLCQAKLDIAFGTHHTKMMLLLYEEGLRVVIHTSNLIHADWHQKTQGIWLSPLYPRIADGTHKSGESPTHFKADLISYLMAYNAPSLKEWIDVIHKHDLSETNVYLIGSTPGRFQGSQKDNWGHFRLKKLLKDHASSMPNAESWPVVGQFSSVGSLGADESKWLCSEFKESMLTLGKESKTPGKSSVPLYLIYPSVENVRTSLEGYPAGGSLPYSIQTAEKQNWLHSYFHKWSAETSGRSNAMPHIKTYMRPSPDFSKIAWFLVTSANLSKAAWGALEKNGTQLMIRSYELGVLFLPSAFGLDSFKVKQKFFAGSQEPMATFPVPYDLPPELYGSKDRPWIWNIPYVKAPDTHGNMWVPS
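Recombinant E. coli-expressed Tdp1 (1 nM) preincubated with compound 15 min at RT, then 5'-biotin/3'-phosphotyrosine-FITC DNA substrate (15 nM) added for 5 min. AlphaScreen beads (10 ug/ml) added, 10 min RT; tyrosine-FITC cleavage read as signal loss.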
TDP1 cell CPT – DT40-hTDP1 cell growth loss with CPT; chicken DT40 Tdp1-/-;hTDP1 cells + 20 nM CPT, ATP luminescence, 48 h; Potency, µM (doses to about 46.2 µM), actives largely listed as inhibitors; 420,000 tested, 12% active; further: nearly all actives have a fitted effect of over 55% in size
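Chicken DT40 Tdp1-/- cells complemented with human TDP1, 400 cells/well, exposed to compounds plus 20 nM camptothecin for at least 48 h at 37 C; viability read as ATP content by CellTiter-Glo luminescence.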
A number is an active result; i = inactive; ? = inconclusive; nt = not tested or not shown; ! = not active in a repeat; [ ] = remark or other dose. The call rests on the fitted dose curve; in most records, active means well fitted curve in the direction sought with a large enough effect; inconclusive means small, poorly fitted or top-dose-only effect, or another doubt; inactive means no such curve, though single readings can be large; an effect the other way counts as inactive or inconclusive.

SMILES	TDP1 cell noCPT	Gal4-VP16 FLuc	RORg inh	TDP1 inh	TDP1 cell CPT
COc1ccccc1NC(=S)N/N=C/c1ccc(O)cc1	5.8µM	7.1µM	4µM	i	7.3µM
CCN(CC)CCCNC(=O)c1ccc(-c2nc(CN3CCc4ccccc43)c(C)o2)cc1	nt	nt	nt	i	nt
O=C(NNc1nc2ccccc2s1)c1ccc(F)cc1	i	1.3µM	0.56µM	i	i
Cc1nnc(SCCc2ccccc2)[nH]c1=O	?	i	i	i	i
CCS(=O)(=O)c1cccc(C(=O)N2CCN(c3nc4c(C)ccc(Cl)c4s3)CC2)c1	?	nt	nt	i	16µM
Cc1ccc(S(=O)(=O)N(C)c2ccc(C(=O)Nc3cccc(C)n3)cc2)cc1	?	i	?	i	?
Cc1cc(C(=O)COc2ccccc2C#N)c(C)n1C1CC1	?	nt	nt	i	?
O=C1S/C(=C/c2ccc(N3CCOCC3)o2)C(=O)N1Cc1c(F)cccc1Cl	i	i	i	i	?
OCCNCCCOc1cccc(Cl)c1Cl	0.21µM	i	i	i	0.19µM
CCOc1ccc(NC(=O)CCc2c(C)nc3c4c(C)cc(C)nc4nn3c2C)cc1	i	nt	nt	i	i
COC(=O)c1cccc([N+](=O)[O-])c1CN1CCCC(C(N)=O)C1 (stereo not drawn)	i	i	i	i	i
Cc1cc(C)c[n+](C[n+]2cc(C)cc(C)c2)c1	i	i	i	i	i
CCCCCn1cnc2c(sc3nc4c(cc32)CSC(C)(C)C4)c1=O	10µM	i	?	i	?
CCc1cnc2c(c1SCc1ccccc1C)c(=O)n(C)c(=O)n2C	?	nt	nt	i	i
COc1ccc(/C=N/NC(=O)c2cccnc2)cc1COc1ccc([N+](=O)[O-])c(C)c1	4.11µM	i	i	i	3.66µM
Cc1ccc(C)c(OCCCN2CCNCC2)c1	i	i	i	nt	i
C=CC[C@H](CC(=O)N(CCO)Cc1ccccc1)C(=O)N[C@H](COC(=O)[C@H](CC=C)CC(=O)OC(C)(C)C)Cc1c[nH]c2ccccc12	?	nt	nt	i	?
C/C(=N\NC(=O)c1c([N+](=O)[O-])c(C)nn1C)c1ccc(NC(=O)c2ccc(C)o2)cc1	i	i	i	i	i
Cc1[nH]n2c(=O)cc(-c3ccc([N+](=O)[O-])cc3)nc2c1-c1ccccc1	7.3µM	nt	nt	nt	12µM
O=C(c1cccc(F)c1)N1CCC2(CCCN(c3cccc(-c4ccccc4)c3)C2)CC1	?	i	i	nt	i
Cc1nc(-c2ccc(C)c(S(=O)(=O)N3CCC(C(=O)Nc4ccc(Cl)cc4)CC3)c2)no1	?	nt	nt	i	16.4µM
COc1cccc(NC(=O)CCN2CCOCC2)c1	i	i	i	i	i
O=C(Nc1ccc(NS(=O)(=O)c2ccccc2)cc1)c1ccc(Cl)cc1	i	i	i	i	i
CCOc1ccc2ccccc2c1CNCCc1ccc(S(N)(=O)=O)cc1	?	i	i	nt	i
CN1CCN(C(=O)c2cc3c(c(-c4cccc(-c5cccnc5)c4)n2)[C@H](CCO)N(C(=O)CC2CC2)C3)CC1	i	nt	nt	nt	i
SMILES	TDP1 cell noCPT	Gal4-VP16 FLuc	RORg inh	TDP1 inh	TDP1 cell CPT
CCOC(=O)c1cccc(NC(=O)/C=C/c2ccc3c(c2)OCO3)c1	18.4µM	?	?	i	?
C/C(=N\Nc1nc2ccccc2[nH]1)c1ccc(Cl)s1	23.1µM	2.82µM	2.24µM	i	?
O=C(NC1(C(F)(F)F)N=C2SCCN2C1=O)c1ccccc1F (stereo not drawn)	i	i	i	i	i
Cc1cc(C)nc(Nc2ncc(O)n2-c2ccc(C)c(Cl)c2)n1	i	?	11µM	i	i
CCCN(CC1CC1)c1nc(N)c(C#N)c(CC#N)c1C#N	18.4µM	i	i	i	?
CCOc1ccc2nc(N3CCN(C(=O)c4ccc(S(=O)(=O)CC)cc4)CC3)sc2c1	18µM	nt	nt	i	18µM
O=C(Nc1nc(-c2ccccn2)cs1)c1ccc(Br)s1	0.651µM	1.26µM	1.26µM	i	1.03µM
CCOc1ccc2c(ccc(/C=C/c3cc(C)c4cccnc4c3O)[n+]2C)c1	5.17µM	nt	nt	nt	2.59µM
CC[C@H](C)[C@@H](COC=O)NC(=O)[C@H]1O[C@@H](n2ccc(N)nc2=O)[C@H](O)[C@@H]1O	i	nt	nt	nt	i
CCCCN(C(=O)CC1CCCCC1)c1c(N)n(CC(C)C)c(=O)[nH]c1=O	i	nt	nt	i	i
CCOc1ccc(S(=O)(=O)NCCC(=O)NC2CCN(Cc3ccccc3)CC2)cc1	i	nt	nt	nt	i
CC(O)C#C[Si](C)(C)c1ccccc1 (stereo not drawn)	nt	i	i	i	nt
O=C(COC(=O)CCc1ccc(S(=O)(=O)N2CCOCC2)cc1)Nc1ccc(Cl)cn1	i	i	i	i	i
CC(C)CCn1c(SC(C)C#N)nc2ccccc2c1=O (stereo not drawn)	?	nt	nt	i	?
CCOc1ccc(NC(=O)CSc2nc3[nH]ncc3c(=O)[nH]2)cc1	i	nt	nt	nt	i
COc1ccccc1NC(=O)Nc1nc(CC(=O)Nc2ccc(F)c(F)c2)cs1	14.6µM	nt	nt	i	?
Cc1nc2cnc(N3CCN(C)CC3)nc2n(CCc2ccccc2)c1=O	?	i	i	nt	i
Cn1c(SCC(=O)N2CCCc3ccccc32)nnc1-c1ccccc1	i	i	i	i	i
Cc1cccc(OCCNC(=O)c2cccc(Oc3ccc(C(F)(F)F)cc3[N+](=O)[O-])c2)c1	29µM	i	?	i	23µM
CCCCC(=O)Nc1ccc(S(=O)(=O)N2CCCCC2c2cccnc2)cc1 (stereo not drawn)	13µM	i	i	i	18.4µM
Cc1ccc(N2C(=O)c3cccc([N+](=O)[O-])c3C2=O)cc1C	i	i	i	i	i
COC(=O)[C@@]1(Cc2ccc(F)cc2)[C@H]2c3cc(C(=O)N4CCCC4)n(CCF)c3C[C@H]2CN1C(=O)c1ccccc1	23µM	i	i	i	23µM
CC(C)COC(=O)c1ccc(N2C(=O)c3ccccc3C2=O)cc1	i	i	i	i	i
Cc1nc(NC(C)c2ccccc2)c2c3c(sc2n1)CCC3 (stereo not drawn)	16µM	i	?	i	16µM
